Of roughly 8,800 targets only a part is listed; those with a hit were picked by preference. About 0.5% of all pairs of compound and target were hits. Unmarked numbers belong to inactive results.
Tests used:
Experiment in all cases: log2 fold change, soluble protein after heating vs DMSO (PISA); higher = thermal stabilisation; K562 lysate, 10 uM; active = over 0.2 and 3.5 SD of the protein, either way, in both replicates (recomputed)
alvocidib = compound: CN1CC[C@H](c2c(O)cc(O)c3c(=O)cc(-c4ccccc4Cl)oc23)[C@H](O)C1 [alvocidib]
Summary of the method: (§1)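 K562 pellets were dounce-homogenised in PBS pH 7.4 containing 1 mM MgCl2, and the crude extract, at 1 mg/mL protein, was exposed to 10 μM compound for 30 min. Aliquots were heated for 3 min across 48°C-58°C, pooled, brought to 0.5% NP-40 at 4°C and spun at 21,000xg for 90 min, with the supernatant taken as soluble protein. TMTpro 16plex LC-MS/MS with equalised channel sums quantified that protein. Values are log-two fold changes in thermal stability relative to solvent controls, taken from duplicates.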

Tubastatin A = compound: CN1CCc2c(c3ccccc3n2Cc2ccc(C(=O)NO)cc2)C1 [Tubastatin A]
Summary of the method: as §1

[1] = compound: CNC(=O)C1=CC=CC=C1NC2=NC(=NC=C2Cl)NC3=C(C=C(C=C3)N4CCOCC4)OC
Summary of the method: as §1

defactinib = compound: CNC(=O)c1ccc(Nc2ncc(C(F)(F)F)c(NCc3nccnc3N(C)S(C)(=O)=O)n2)cc1 [defactinib]
Summary of the method: as §1

[2] = compound: CNc1nc(-c2ccc3c(N)n[nH]c3c2)cc(N2C[C@@H](C(=O)NC3CCCCC3)CC[C@H]2C)n1
Summary of the method: as §1

encorafenib = compound: COC(=O)N[C@@H](C)CNc1nccc(-c2cn(C(C)C)nc2-c2cc(Cl)cc(NS(C)(=O)=O)c2F)n1 [encorafenib]
Summary of the method: as §1

[3] = compound: COC(=O)[C@H](CCSC)NC(=O)C1=C(C=C(C=C1)NC[C@H](CS)N)C2=CC=CC=C2
Summary of the method: as §1

alisertib = compound: COc1cc(Nc2ncc3c(n2)-c2ccc(Cl)cc2C(c2c(F)cccc2OC)=NC3)ccc1C(=O)O [alisertib]
Summary of the method: as §1

[4] = compound: COc1cc2nc(-c3cc(F)ccc3O)nc(N[C@@H]3CNC[C@H]3C(C)(C)O)c2cc1OC
Summary of the method: as §1

gefitinib = compound: COc1cc2ncnc(Nc3ccc(F)c(Cl)c3)c2cc1OCCCN1CCOCC1 [gefitinib]
Summary of the method: as §1

lapatinib = compound: CS(=O)(=O)CCNCc1ccc(-c2ccc3ncnc(Nc4ccc(OCc5cccc(F)c5)c(Cl)c4)c3c2)o1 [lapatinib]
Summary of the method: as §1

pictilisib = compound: CS(=O)(=O)N1CCN(Cc2cc3nc(-c4cccc5[nH]ncc45)nc(N4CCOCC4)c3s2)CC1 [pictilisib]
Summary of the method: as §1

crizotinib = compound: C[C@@H](Oc1cc(-c2cnn(C3CCNCC3)c2)cnc1N)c1c(Cl)ccc(F)c1Cl [crizotinib]
Summary of the method: as §1

[5] = compound: C[C@H](C1=CC=C(C=C1)C(=O)NC2=C3C=CNC3=NC=C2)N
Summary of the method: as §1

duvelisib = compound: C[C@H](Nc1ncnc2nc[nH]c12)c1cc2cccc(Cl)c2c(=O)n1-c1ccccc1 [duvelisib]
Summary of the method: as §1

gandotinib = compound: Cc1cc(Nc2cc(CN3CCOCC3)c3nc(C)c(Cc4ccc(Cl)cc4F)n3n2)n[nH]1 [gandotinib]
Summary of the method: as §1

tozasertib = compound: Cc1cc(Nc2cc(N3CCN(C)CC3)nc(Sc3ccc(NC(=O)C4CC4)cc3)n2)n[nH]1 [tozasertib]
Summary of the method: as §1

doramapimod = compound: Cc1ccc(-n2nc(C(C)(C)C)cc2NC(=O)Nc2ccc(OCCN3CCOCC3)c3ccccc23)cc1 [doramapimod]
Summary of the method: as §1

bafetinib = compound: Cc1ccc(NC(=O)c2ccc(CN3CC[C@H](N(C)C)C3)c(C(F)(F)F)c2)cc1Nc1nccc(-c2cncnc2)n1 [bafetinib]
Summary of the method: as §1

[6] = compound: Cc1cccc(CC(=O)N2CCc3c2ccc(-c2cn(C)c4ncnc(N)c24)c3F)n1
Summary of the method: as §1

## NARF (UniProt Q9UHQ1)
alvocidib
  log2 fold change: 0.001
Tubastatin A
  log2 fold change: 0.011
[1]
  log2 fold change: 0.031
defactinib
  log2 fold change: -0.015
[2]
  log2 fold change: -0.014
encorafenib
  log2 fold change: 0.047
[3]
  log2 fold change: 0.003
alisertib
  log2 fold change: -0.021
[4]
  log2 fold change: -0.019
gefitinib
  log2 fold change: -0.007
lapatinib
  log2 fold change: -0.027
pictilisib
  log2 fold change: 0.01
crizotinib
  log2 fold change: 0.032
[5]
  log2 fold change: 0.001
duvelisib
  log2 fold change: 0.029
gandotinib
  log2 fold change: 0.008
tozasertib
  log2 fold change: 0.02
doramapimod
  log2 fold change: 0.012
bafetinib
  log2 fold change: -0.008
[6]
  log2 fold change: -0.04

## MRPS18A isoform 2 (UniProt Q9NVS2)
alvocidib
  log2 fold change: 0.18
Tubastatin A
  log2 fold change: -0.047
[1]
  log2 fold change: -0.156
defactinib
  log2 fold change: -0.024
[2]
  log2 fold change: 0.106
encorafenib
  log2 fold change: 0.029
[3]
  log2 fold change: -0.037
alisertib
  log2 fold change: 0.041
[4]
  log2 fold change: -0.017
gefitinib
  log2 fold change: 0.008
lapatinib
  log2 fold change: 0.005
pictilisib
  log2 fold change: -0.046
crizotinib
  log2 fold change: -0.02
[5]
  log2 fold change: 0.262
duvelisib
  log2 fold change: -0.133
gandotinib
  log2 fold change: -0.164
tozasertib
  log2 fold change: 0.043
doramapimod
  log2 fold change: -0.005
bafetinib
  log2 fold change: 0
[6]
  log2 fold change: -0.226

## NGLY1 (UniProt Q96IV0)
UniProt Q96IV0, sequence (Q96IV0 whole entry, looked up): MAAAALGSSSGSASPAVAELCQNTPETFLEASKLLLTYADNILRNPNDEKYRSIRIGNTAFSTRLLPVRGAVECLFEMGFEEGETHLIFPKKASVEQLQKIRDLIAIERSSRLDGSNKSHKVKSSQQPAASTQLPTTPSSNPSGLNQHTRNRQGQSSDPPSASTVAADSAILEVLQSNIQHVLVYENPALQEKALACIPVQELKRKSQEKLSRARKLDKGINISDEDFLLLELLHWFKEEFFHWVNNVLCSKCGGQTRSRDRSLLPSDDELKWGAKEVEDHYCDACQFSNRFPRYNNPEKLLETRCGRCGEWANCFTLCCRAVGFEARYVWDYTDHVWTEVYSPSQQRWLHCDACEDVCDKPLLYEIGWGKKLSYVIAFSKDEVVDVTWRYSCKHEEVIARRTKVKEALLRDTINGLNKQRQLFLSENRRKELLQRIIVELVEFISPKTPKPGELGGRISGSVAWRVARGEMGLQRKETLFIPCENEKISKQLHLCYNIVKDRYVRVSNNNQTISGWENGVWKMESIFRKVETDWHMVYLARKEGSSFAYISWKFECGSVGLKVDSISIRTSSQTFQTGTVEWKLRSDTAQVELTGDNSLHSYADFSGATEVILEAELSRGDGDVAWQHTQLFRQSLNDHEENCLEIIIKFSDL
alvocidib
  log2 fold change: -0.041
Tubastatin A
  log2 fold change: -0.089
[1]
  log2 fold change: -0.013
defactinib
  log2 fold change: 0.022
[2]
  log2 fold change: 0
encorafenib
  log2 fold change: -0.009
[3]
  log2 fold change: 0.111
alisertib
  log2 fold change: 0.002
[4]
  log2 fold change: 0.001
gefitinib
  log2 fold change: -0.044
lapatinib
  log2 fold change: -0.017
pictilisib
  log2 fold change: -0.002
crizotinib
  log2 fold change: -0.058
[5]
  log2 fold change: 0.038
duvelisib
  log2 fold change: -0.001
gandotinib
  log2 fold change: -0.053
tozasertib
  log2 fold change: -0.025
doramapimod
  log2 fold change: -0.013
bafetinib
  log2 fold change: -0.048
[6]
  log2 fold change: 0.04

## NARS2 (UniProt Q96I59)
alvocidib
  log2 fold change: 0.013
Tubastatin A
  log2 fold change: -0.157
[1]
  log2 fold change: -0.046
defactinib
  log2 fold change: 0.014
[2]
  log2 fold change: -0.04
encorafenib
  log2 fold change: -0.01
[3]
  log2 fold change: 0.039
alisertib
  log2 fold change: -0.006
[4]
  log2 fold change: -0.01
gefitinib
  log2 fold change: -0.016
lapatinib
  log2 fold change: 0.039
pictilisib
  log2 fold change: -0.132
crizotinib
  log2 fold change: -0.034
[5]
  log2 fold change: 0.039
duvelisib
  log2 fold change: -0.002
gandotinib
  log2 fold change: -0.058
tozasertib
  log2 fold change: 0.013
doramapimod
  log2 fold change: -0.01
bafetinib
  log2 fold change: -0.053
[6]
  log2 fold change: 0.024

## PARP14 (UniProt Q460N5)
UniProt Q460N5, sequence (Q460N5 whole entry, looked up): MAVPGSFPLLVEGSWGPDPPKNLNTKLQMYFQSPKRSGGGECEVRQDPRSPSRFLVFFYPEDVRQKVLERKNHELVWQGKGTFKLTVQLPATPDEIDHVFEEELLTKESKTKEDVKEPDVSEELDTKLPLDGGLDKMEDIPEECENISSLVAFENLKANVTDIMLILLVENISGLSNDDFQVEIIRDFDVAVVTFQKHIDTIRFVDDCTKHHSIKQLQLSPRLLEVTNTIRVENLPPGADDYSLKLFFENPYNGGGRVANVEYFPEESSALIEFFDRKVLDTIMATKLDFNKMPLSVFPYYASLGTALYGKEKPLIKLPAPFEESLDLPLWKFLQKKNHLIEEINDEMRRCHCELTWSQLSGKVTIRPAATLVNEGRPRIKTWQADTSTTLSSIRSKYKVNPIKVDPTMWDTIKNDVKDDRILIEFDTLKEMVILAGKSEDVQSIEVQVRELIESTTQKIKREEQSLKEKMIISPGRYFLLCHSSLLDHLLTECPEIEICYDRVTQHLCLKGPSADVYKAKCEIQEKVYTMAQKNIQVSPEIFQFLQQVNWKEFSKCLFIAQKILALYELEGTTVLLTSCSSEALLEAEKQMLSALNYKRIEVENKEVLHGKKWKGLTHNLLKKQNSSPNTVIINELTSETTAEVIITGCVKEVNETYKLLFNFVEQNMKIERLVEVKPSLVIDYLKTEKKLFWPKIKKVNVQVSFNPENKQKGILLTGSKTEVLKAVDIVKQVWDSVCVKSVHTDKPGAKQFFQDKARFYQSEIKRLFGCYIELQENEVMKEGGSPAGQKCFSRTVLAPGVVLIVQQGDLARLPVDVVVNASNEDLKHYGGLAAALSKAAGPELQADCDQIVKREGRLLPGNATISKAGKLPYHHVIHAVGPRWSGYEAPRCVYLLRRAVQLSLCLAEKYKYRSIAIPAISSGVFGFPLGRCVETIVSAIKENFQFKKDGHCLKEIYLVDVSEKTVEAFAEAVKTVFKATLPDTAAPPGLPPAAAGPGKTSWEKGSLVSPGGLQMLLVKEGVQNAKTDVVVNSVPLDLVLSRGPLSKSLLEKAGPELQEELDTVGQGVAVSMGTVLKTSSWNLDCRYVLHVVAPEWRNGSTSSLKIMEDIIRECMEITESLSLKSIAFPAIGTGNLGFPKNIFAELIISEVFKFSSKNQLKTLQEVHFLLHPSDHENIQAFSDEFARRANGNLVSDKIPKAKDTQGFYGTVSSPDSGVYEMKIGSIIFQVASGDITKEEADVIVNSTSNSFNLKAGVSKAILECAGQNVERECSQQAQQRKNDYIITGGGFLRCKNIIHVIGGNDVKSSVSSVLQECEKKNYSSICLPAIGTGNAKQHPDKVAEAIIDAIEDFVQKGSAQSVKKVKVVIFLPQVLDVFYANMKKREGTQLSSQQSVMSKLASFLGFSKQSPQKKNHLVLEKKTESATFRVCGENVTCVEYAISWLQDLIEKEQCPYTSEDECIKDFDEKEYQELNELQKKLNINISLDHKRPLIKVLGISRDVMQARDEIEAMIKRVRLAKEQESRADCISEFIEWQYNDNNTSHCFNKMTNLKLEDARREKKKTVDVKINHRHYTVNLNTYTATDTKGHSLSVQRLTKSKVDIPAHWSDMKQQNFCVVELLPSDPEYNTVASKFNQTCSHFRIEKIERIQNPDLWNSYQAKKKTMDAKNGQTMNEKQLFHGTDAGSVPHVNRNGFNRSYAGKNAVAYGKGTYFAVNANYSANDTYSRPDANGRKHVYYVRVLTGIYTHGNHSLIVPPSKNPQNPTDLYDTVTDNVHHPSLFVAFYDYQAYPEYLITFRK
alvocidib
  log2 fold change: 0.009
Tubastatin A
  log2 fold change: -0.238
[1]
  log2 fold change: -0.15
defactinib
  log2 fold change: -0.007
[2]
  log2 fold change: -0.09
encorafenib
  log2 fold change: 0.021
[3]
  log2 fold change: 0.082
alisertib
  log2 fold change: -0.127
[4]
  log2 fold change: 0
gefitinib
  log2 fold change: -0.014
lapatinib
  log2 fold change: -0.018
pictilisib
  log2 fold change: -0.057
crizotinib
  log2 fold change: -0.154
[5]
  log2 fold change: 0.148
duvelisib
  log2 fold change: -0.13
gandotinib
  log2 fold change: -0.123
tozasertib
  log2 fold change: -0.013
doramapimod
  log2 fold change: -0.013
bafetinib
  log2 fold change: -0.081
[6]
  log2 fold change: 0

## MSH6 (UniProt P52701)
alvocidib
  log2 fold change: -0.021
Tubastatin A
  log2 fold change: -0.17
[1]
  log2 fold change: 0.009
defactinib
  log2 fold change: 0.012
[2]
  log2 fold change: -0.032
encorafenib
  log2 fold change: 0.019
[3]
  log2 fold change: 0.105
alisertib
  log2 fold change: 0.003
[4]
  log2 fold change: -0.011
gefitinib
  log2 fold change: -0.023
lapatinib
  log2 fold change: -0.004
pictilisib
  log2 fold change: -0.005
crizotinib
  log2 fold change: -0.076
[5]
  log2 fold change: -0.003
duvelisib
  log2 fold change: 0.014
gandotinib
  log2 fold change: -0.087
tozasertib
  log2 fold change: 0.013
doramapimod
  log2 fold change: 0.037
bafetinib
  log2 fold change: -0.051
[6]
  log2 fold change: 0.022

## NIFK (UniProt Q9BYG3)
UniProt Q9BYG3, sequence (Q9BYG3 whole entry, looked up): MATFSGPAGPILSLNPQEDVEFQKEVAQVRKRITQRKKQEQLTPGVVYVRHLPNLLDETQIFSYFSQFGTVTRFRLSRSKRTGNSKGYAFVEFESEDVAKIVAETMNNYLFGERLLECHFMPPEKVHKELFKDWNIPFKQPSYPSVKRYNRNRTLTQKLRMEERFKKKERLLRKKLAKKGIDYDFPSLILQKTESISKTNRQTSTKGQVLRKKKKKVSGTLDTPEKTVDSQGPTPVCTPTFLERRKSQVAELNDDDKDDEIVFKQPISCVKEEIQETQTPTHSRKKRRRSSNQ
alvocidib
  log2 fold change: 0.009
Tubastatin A
  log2 fold change: -0.023
[1]
  log2 fold change: -0.023
defactinib
  log2 fold change: 0
[2]
  log2 fold change: 0.095
encorafenib
  log2 fold change: 0.039
[3]
  log2 fold change: -0.003
alisertib
  log2 fold change: -0.073
[4]
  log2 fold change: -0.014
gefitinib
  log2 fold change: 0.01
lapatinib
  log2 fold change: -0.004
pictilisib
  log2 fold change: -0.019
crizotinib
  log2 fold change: -0.033
[5]
  log2 fold change: -0.027
duvelisib
  log2 fold change: 0.009
gandotinib
  log2 fold change: 0
tozasertib
  log2 fold change: 0.036
doramapimod
  log2 fold change: -0.009
bafetinib
  log2 fold change: -0.026
[6]
  log2 fold change: 0.064

## NIPSNAP3A (UniProt Q9UFN0)
UniProt Q9UFN0, sequence (Q9UFN0 whole entry, looked up): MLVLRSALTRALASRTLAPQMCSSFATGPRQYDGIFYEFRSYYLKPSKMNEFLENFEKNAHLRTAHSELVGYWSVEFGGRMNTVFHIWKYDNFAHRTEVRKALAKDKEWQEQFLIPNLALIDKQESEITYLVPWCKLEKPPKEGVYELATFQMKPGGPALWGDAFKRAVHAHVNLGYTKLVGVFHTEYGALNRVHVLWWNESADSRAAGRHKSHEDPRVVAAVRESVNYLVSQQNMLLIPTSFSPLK
alvocidib
  log2 fold change: 0.288 (active)
Tubastatin A
  log2 fold change: 0.015
[1]
  log2 fold change: 0.016
defactinib
  log2 fold change: -0.021
[2]
  log2 fold change: 0.025
encorafenib
  log2 fold change: 0.016
[3]
  log2 fold change: -0.022
alisertib
  log2 fold change: -0.023
[4]
  log2 fold change: 0.005
gefitinib
  log2 fold change: -0.023
lapatinib
  log2 fold change: -0.007
pictilisib
  log2 fold change: -0.031
crizotinib
  log2 fold change: 0.021
[5]
  log2 fold change: 0.466 (active)
duvelisib
  log2 fold change: 0.03
gandotinib
  log2 fold change: -0.197
tozasertib
  log2 fold change: -0.011
doramapimod
  log2 fold change: -0.029
bafetinib
  log2 fold change: 0.061
[6]
  log2 fold change: -0.276 (active)

## NAT1 (UniProt P18440)
UniProt P18440, sequence (P18440 whole entry, looked up): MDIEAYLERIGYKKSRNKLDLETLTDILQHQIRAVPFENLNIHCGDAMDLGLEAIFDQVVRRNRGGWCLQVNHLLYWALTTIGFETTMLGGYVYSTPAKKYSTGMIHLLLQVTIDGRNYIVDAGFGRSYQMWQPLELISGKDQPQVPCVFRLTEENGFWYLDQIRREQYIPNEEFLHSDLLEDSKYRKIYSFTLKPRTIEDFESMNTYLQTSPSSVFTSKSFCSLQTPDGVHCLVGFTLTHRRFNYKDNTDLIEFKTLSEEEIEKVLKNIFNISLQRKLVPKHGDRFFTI
alvocidib
  log2 fold change: 0.038
Tubastatin A
  log2 fold change: -0.087
[1]
  log2 fold change: -0.025
defactinib
  log2 fold change: 0.05
[2]
  log2 fold change: -0.046
encorafenib
  log2 fold change: -0.02
[3]
  log2 fold change: 0.006
alisertib
  log2 fold change: 0.035
[4]
  log2 fold change: 0.039
gefitinib
  log2 fold change: 0.031
lapatinib
  log2 fold change: 0.026
pictilisib
  log2 fold change: 0.111
crizotinib
  log2 fold change: -0.227
[5]
  log2 fold change: -0.089
duvelisib
  log2 fold change: 0.006
gandotinib
  log2 fold change: 0.004
tozasertib
  log2 fold change: -0.048
doramapimod
  log2 fold change: 0.058
bafetinib
  log2 fold change: 0.006
[6]
  log2 fold change: 0.083

## MTOR (UniProt P42345)
alvocidib
  log2 fold change: -0.054
Tubastatin A
  log2 fold change: -0.118
[1]
  log2 fold change: -0.038
defactinib
  log2 fold change: 0.01
[2]
  log2 fold change: -0.025
encorafenib
  log2 fold change: 0.016
[3]
  log2 fold change: 0.014
alisertib
  log2 fold change: 0.006
[4]
  log2 fold change: 0
gefitinib
  log2 fold change: -0.039
lapatinib
  log2 fold change: -0.008
pictilisib
  log2 fold change: -0.016
crizotinib
  log2 fold change: -0.068
[5]
  log2 fold change: -0.042
duvelisib
  log2 fold change: 0.021
gandotinib
  log2 fold change: -0.079
tozasertib
  log2 fold change: 0.018
doramapimod
  log2 fold change: 0.055
bafetinib
  log2 fold change: -0.015
[6]
  log2 fold change: 0.053

## MYO1D (UniProt O94832)
alvocidib
  log2 fold change: 0.026
Tubastatin A
  log2 fold change: -0.091
[1]
  log2 fold change: -0.006
defactinib
  log2 fold change: 0.048
[2]
  log2 fold change: -0.008
encorafenib
  log2 fold change: 0.058
[3]
  log2 fold change: -0.012
alisertib
  log2 fold change: -0.019
[4]
  log2 fold change: 0.012
gefitinib
  log2 fold change: -0.016
lapatinib
  log2 fold change: 0.014
pictilisib
  log2 fold change: -0.051
crizotinib
  log2 fold change: -0.035
[5]
  log2 fold change: 0.016
duvelisib
  log2 fold change: -0.028
gandotinib
  log2 fold change: -0.072
tozasertib
  log2 fold change: 0.01
doramapimod
  log2 fold change: 0.011
bafetinib
  log2 fold change: -0.041
[6]
  log2 fold change: -0.005

## MYOM1 (UniProt P52179)
UniProt P52179, sequence (P52179 whole entry, looked up): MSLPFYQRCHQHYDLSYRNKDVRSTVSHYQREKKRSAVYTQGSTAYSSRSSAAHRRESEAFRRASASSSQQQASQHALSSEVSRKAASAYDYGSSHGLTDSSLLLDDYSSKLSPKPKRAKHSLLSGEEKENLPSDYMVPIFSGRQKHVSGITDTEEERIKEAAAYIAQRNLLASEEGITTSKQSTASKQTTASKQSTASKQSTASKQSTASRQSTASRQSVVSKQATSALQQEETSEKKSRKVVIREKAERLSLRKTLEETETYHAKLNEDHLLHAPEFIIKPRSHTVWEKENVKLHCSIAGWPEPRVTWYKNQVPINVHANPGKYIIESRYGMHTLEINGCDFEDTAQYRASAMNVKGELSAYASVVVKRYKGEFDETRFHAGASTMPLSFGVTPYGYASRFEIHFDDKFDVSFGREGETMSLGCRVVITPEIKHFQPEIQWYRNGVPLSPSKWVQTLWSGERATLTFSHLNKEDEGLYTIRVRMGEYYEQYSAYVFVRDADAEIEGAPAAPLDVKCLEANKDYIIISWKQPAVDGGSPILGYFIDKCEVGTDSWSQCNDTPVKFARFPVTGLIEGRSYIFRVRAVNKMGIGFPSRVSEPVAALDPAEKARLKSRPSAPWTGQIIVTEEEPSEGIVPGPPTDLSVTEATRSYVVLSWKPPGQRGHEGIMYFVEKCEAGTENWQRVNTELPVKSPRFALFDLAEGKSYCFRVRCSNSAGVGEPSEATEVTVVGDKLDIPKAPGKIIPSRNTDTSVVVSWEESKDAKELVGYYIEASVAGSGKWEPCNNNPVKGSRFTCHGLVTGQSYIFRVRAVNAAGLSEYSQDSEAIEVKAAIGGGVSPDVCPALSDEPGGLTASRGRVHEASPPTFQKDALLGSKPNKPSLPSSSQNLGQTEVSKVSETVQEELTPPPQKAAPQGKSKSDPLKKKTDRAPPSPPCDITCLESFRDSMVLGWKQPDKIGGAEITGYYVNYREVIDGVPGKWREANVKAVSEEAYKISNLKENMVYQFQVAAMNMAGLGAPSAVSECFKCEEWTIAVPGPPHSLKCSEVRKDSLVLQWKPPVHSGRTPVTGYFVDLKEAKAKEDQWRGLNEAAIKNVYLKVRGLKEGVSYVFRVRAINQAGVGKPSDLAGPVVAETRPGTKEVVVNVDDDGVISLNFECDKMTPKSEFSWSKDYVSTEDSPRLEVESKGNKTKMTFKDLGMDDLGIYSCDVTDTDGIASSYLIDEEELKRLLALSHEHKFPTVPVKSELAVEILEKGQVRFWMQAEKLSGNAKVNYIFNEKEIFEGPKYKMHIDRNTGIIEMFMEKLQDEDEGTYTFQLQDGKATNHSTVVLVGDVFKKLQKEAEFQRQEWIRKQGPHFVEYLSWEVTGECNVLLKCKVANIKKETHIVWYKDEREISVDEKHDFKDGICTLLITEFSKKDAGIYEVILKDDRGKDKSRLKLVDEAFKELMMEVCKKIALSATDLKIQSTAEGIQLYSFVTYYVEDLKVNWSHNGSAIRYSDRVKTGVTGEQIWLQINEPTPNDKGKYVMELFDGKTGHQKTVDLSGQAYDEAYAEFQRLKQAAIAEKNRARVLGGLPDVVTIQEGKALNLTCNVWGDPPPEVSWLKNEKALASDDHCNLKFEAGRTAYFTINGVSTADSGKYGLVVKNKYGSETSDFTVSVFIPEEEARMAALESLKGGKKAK
alvocidib
  log2 fold change: 0.039
Tubastatin A
  log2 fold change: -0.033
[1]
  log2 fold change: -0.092
defactinib
  log2 fold change: 0.194
[2]
  log2 fold change: 0.139
encorafenib
  log2 fold change: 0.065
[3]
  log2 fold change: -0.011
alisertib
  log2 fold change: 0.215
[4]
  log2 fold change: -0.06
gefitinib
  log2 fold change: 0.026
lapatinib
  log2 fold change: 0.099
pictilisib
  log2 fold change: 0.009
crizotinib
  log2 fold change: 0.054
[5]
  log2 fold change: -0.082
duvelisib
  log2 fold change: -0.02
gandotinib
  log2 fold change: 0.065
tozasertib
  log2 fold change: -0.137
doramapimod
  log2 fold change: -0.436
bafetinib
  log2 fold change: -0.252
[6]
  log2 fold change: 0.05

From the supplement of paper PMC10849652
